# Measurements: PubChem BioAssay (EPA / NIEHS)
# Values joined by “and” are separate entries in the source; they are usually repeats but may differ in a detail not shown here. Equal values may be shown once. Results filed as inconclusive are left out. Active and inactive are the calls of the source. Rule for the calls, unless noted: active = hit-call score of the fitted dose curve at least 0.9, where 1 is the maximum; inactive = score below 0.9.
# Read-out: Monokine induced gamma interferon (MIG), CXCL9 (gene 4283)
# Experiment: BSK_3C_MIG: BioMAP Diversity Plus: 3C Assay for Monokine induced gamma interferon (MIG) Biomarker Activity (AID 2283021)
# Details: primary human endothelial cells (HUVEC); actives raise or lower the signal
# In short: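 ELISA measurement of MIG in human umbilical vein endothelial cells 24 h after treatment. Cytotoxicity tracked by SRB staining in parallel cultures; gain or loss of signal fitted relative to DMSO.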
row,SMILES,outcome
1,C=CC/C=C/C/C=C/C/C=C/C,inactive
2,FC(F)(F)C(F)(F)C(F)(F)C(F)(F)C(F)(F)C(F)(F)C(F)(F)I,inactive
3,FC1CC(F)(F)C(F)(F)C1(F)F (stereo unspecified),inactive
4,O=C(O)C(F)(F)C(F)(F)OC(F)(F)F,inactive
5,C=CC(F)(F)C(F)(F)C(F)(F)C(F)(F)C(F)(F)C(F)(F)C(F)(F)C(F)(F)C=C,inactive
6,O=C(O)C(F)(F)C(F)(F)C(F)(F)C(F)(F)C(F)(F)C(F)(F)C(F)(F)C(F)(F)C(F)(F)C(F)(F)C(F)(F)C(F)(F)C(F)(F)F,inactive
7,CS(C)(=O)=O,inactive
8,CCN(CC)c1ccc2c(C)cc(=O)oc2c1,inactive
9,CCCCCCCOC(=O)c1ccccc1C(=O)OCCCCCCC,inactive
10,O=S(=O)(O)C(F)(F)C(F)(F)C(F)(F)C(F)(F)C(F)(F)C(F)(F)C(F)(F)F,inactive
11,OCC(F)(F)C(F)(F)C(F)(F)F,inactive
12,O=C(O)C(F)(OC(F)(F)C(F)(OC(F)(F)C(F)(OC(F)(F)C(F)(F)C(F)(F)F)C(F)(F)F)C(F)(F)F)C(F)(F)F (stereo unspecified),inactive

# Molecular target: human Vitamin D Receptor (VDR), VDR (gene 7421) (UniProt P11473)
# Sequence (P11473 whole entry, looked up): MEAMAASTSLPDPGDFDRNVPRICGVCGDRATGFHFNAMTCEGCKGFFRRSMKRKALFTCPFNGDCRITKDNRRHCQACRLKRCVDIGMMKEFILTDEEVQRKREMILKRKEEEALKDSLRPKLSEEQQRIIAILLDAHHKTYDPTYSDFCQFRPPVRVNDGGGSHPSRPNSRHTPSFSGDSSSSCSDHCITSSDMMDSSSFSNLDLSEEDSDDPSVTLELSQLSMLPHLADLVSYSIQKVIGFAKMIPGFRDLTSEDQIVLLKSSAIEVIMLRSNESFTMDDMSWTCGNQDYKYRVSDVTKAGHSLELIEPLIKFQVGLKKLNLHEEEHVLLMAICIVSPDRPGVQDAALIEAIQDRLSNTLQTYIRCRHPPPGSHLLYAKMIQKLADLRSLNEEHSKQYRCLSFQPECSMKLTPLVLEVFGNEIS
# Experiment: ATG_VDR_TRANS: Attagene TRANS-FACTORIAL HepG2 Assay for human Vitamin D Receptor (VDR) (AID 2283022; active = hit-call score of the fitted dose curve at least 0.9, where 1 is the maximum)
# Details: not given
# In short: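 HepG2 cells were transiently transfected with GAL4-UAS reporter units and a chimeric VDR-Gal4 construct, then dosed for 24 hours. Reporter mRNA was quantified by RT-PCR, fluorescent labeling, HpaI digestion and capillary electrophoresis; gain of signal analysed vs DMSO.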
row,SMILES,outcome
1,CC(Cc1ccc(O)c(O)c1)C(C)Cc1ccc(O)c(O)c1 (stereo unspecified),inactive
2,O=C(OCCOCCOCCOC(=O)c1ccccc1)c1ccccc1,inactive
3,CCCCCC=O,inactive
4,CC(C)(C)c1ccc(OC2CCCCC2O)cc1 (stereo unspecified),inactive
5,CC/C=C\CCOC(C)=O,inactive
6,OC[C@@H](O)[C@@H](O)[C@H](O)[C@@H](O)CO,inactive
7,CCCCCCS,inactive
8,CNC(=S)NC,inactive
9,CC(C)=CCCC(C)CCOC(=O)C(C)C (stereo unspecified),inactive
10,C(=C(c1ccccc1)c1ccccc1)c1ccccc1,inactive
11,C1COCCN1,inactive
12,Nc1cc(Cl)c(N)c(Cl)c1,inactive
13,COC(=O)C1CCC(C(=O)OC)CC1 (stereo unspecified),inactive
14,c1ccc(B(c2ccccc2)c2ccccc2)cc1,inactive
15,O=C(C=Cc1ccccc1)OCC=Cc1ccccc1,inactive
16,CCCCCCOC(=O)c1ccccc1,inactive
17,O=S(=O)(O)c1ccc2ccccc2c1,inactive
18,Nc1ccc(Oc2cccc(Oc3ccc(N)cc3)c2)cc1,inactive

# Read-out: not listed separately
# Experiment: BSK_3C_SRB: Viability Assessment in the BioMAP Diversity Plus: 3C Assay (AID 2283023);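 note: cells read 24 h after compound dosing; fitted both ways against DMSO so a hit may be signal rise or drop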
# Details: primary human endothelial cells (HUVEC)
# In short: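 Human umbilical vein endothelial cells in the 3C system, treated 24 h. Total protein measured by 0.1% sulforhodamine B staining after 10% TCA fixation, read at 560 nm; bidirectional fit versus DMSO.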
row,SMILES,outcome
1,C=CC/C=C/C/C=C/C/C=C/C,inactive
2,FC(F)(F)C(F)(F)C(F)(F)C(F)(F)C(F)(F)C(F)(F)C(F)(F)I,inactive
3,FC1CC(F)(F)C(F)(F)C1(F)F (stereo unspecified),inactive
4,O=C(O)C(F)(F)C(F)(F)OC(F)(F)F,inactive
5,C=CC(F)(F)C(F)(F)C(F)(F)C(F)(F)C(F)(F)C(F)(F)C(F)(F)C(F)(F)C=C,inactive
6,O=C(O)C(F)(F)C(F)(F)C(F)(F)C(F)(F)C(F)(F)C(F)(F)C(F)(F)C(F)(F)C(F)(F)C(F)(F)C(F)(F)C(F)(F)C(F)(F)F,inactive
7,CS(C)(=O)=O,inactive
8,CCN(CC)c1ccc2c(C)cc(=O)oc2c1,inactive
9,CCCCCCCOC(=O)c1ccccc1C(=O)OCCCCCCC,inactive
10,O=S(=O)(O)C(F)(F)C(F)(F)C(F)(F)C(F)(F)C(F)(F)C(F)(F)C(F)(F)F,inactive
11,OCC(F)(F)C(F)(F)C(F)(F)F,inactive
12,O=C(O)C(F)(OC(F)(F)C(F)(OC(F)(F)C(F)(OC(F)(F)C(F)(F)C(F)(F)F)C(F)(F)F)C(F)(F)F)C(F)(F)F (stereo unspecified),inactive

# Read-out: Matrix Metallopeptidase 1 (MMP1), MMP1 (gene 4312)
# Experiment: BSK_BE3C_MMP1: BioMAP Diversity Plus: BE3C Assay for Matrix Metallopeptidase 1 (MMP1) Biomarker Activity (AID 2283024)
# Details: primary human bronchial epithelial cells; actives raise or lower the signal
# In short: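 ELISA measurement of MMP-1 after 24 h compound exposure of primary human bronchial epithelial cells. Changes in either direction fitted relative to DMSO; parallel SRB staining checked overt cytotoxicity.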
SMILES,outcome,AC50
C=CC/C=C/C/C=C/C/C=C/C,inactive,
FC(F)(F)C(F)(F)C(F)(F)C(F)(F)C(F)(F)C(F)(F)C(F)(F)I,inactive,
FC1CC(F)(F)C(F)(F)C1(F)F (stereo unspecified),inactive,
O=C(O)C(F)(F)C(F)(F)OC(F)(F)F,inactive,
C=CC(F)(F)C(F)(F)C(F)(F)C(F)(F)C(F)(F)C(F)(F)C(F)(F)C(F)(F)C=C,inactive,
O=C(O)C(F)(F)C(F)(F)C(F)(F)C(F)(F)C(F)(F)C(F)(F)C(F)(F)C(F)(F)C(F)(F)C(F)(F)C(F)(F)C(F)(F)C(F)(F)F,inactive,
CS(C)(=O)=O,inactive,
CCN(CC)c1ccc2c(C)cc(=O)oc2c1,inactive,
CCCCCCCOC(=O)c1ccccc1C(=O)OCCCCCCC,inactive,
O=S(=O)(O)C(F)(F)C(F)(F)C(F)(F)C(F)(F)C(F)(F)C(F)(F)C(F)(F)F,,8.64 µM (active) and 15.6 µM (active)
OCC(F)(F)C(F)(F)C(F)(F)F,inactive,
O=C(O)C(F)(OC(F)(F)C(F)(OC(F)(F)C(F)(OC(F)(F)C(F)(F)C(F)(F)F)C(F)(F)F)C(F)(F)F)C(F)(F)F (stereo unspecified),inactive,

# Read-out: Pselectin, SELP (gene 6403)
# Experiment: BSK_4H_Pselectin: BioMAP Diversity Plus: 4H Assay for Pselectin Biomarker Activity (AID 2283026)
# Details: primary human endothelial cells (HUVEC); actives raise or lower the signal
# In short: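 ELISA of surface P-selectin on HUVEC, 24 h after dosing, with parallel SRB staining (0.1% after 10% TCA fixation, 560 nm) for overt cytotoxicity. Activity fitted in both directions relative to DMSO.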
row,SMILES,outcome
1,C=CC/C=C/C/C=C/C/C=C/C,inactive
2,FC(F)(F)C(F)(F)C(F)(F)C(F)(F)C(F)(F)C(F)(F)C(F)(F)I,inactive
3,FC1CC(F)(F)C(F)(F)C1(F)F (stereo unspecified),inactive
4,O=C(O)C(F)(F)C(F)(F)OC(F)(F)F,inactive
5,C=CC(F)(F)C(F)(F)C(F)(F)C(F)(F)C(F)(F)C(F)(F)C(F)(F)C(F)(F)C=C,inactive
6,O=C(O)C(F)(F)C(F)(F)C(F)(F)C(F)(F)C(F)(F)C(F)(F)C(F)(F)C(F)(F)C(F)(F)C(F)(F)C(F)(F)C(F)(F)C(F)(F)F,inactive
7,CS(C)(=O)=O,inactive
8,CCN(CC)c1ccc2c(C)cc(=O)oc2c1,inactive
9,CCCCCCCOC(=O)c1ccccc1C(=O)OCCCCCCC,inactive
10,O=S(=O)(O)C(F)(F)C(F)(F)C(F)(F)C(F)(F)C(F)(F)C(F)(F)C(F)(F)F,inactive
11,OCC(F)(F)C(F)(F)C(F)(F)F,inactive
12,O=C(O)C(F)(OC(F)(F)C(F)(OC(F)(F)C(F)(OC(F)(F)C(F)(F)C(F)(F)F)C(F)(F)F)C(F)(F)F)C(F)(F)F (stereo unspecified),inactive
